KB-V1 cytotox: KB-V1 MDR subline cytotoxicity | Potency, µM (highest dose often 46.1 µM), hits mostly cytotoxic | KB-V1 MDR cells viability, CellTiter-Glo, 72 h | hit rate 3.4% among 400,000; note: nearly all actives have a fitted effect of over 60% in size
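KB-V1, DMEM (no phenol red) + 10% FBS; cpd pin-transferred, titration series; 72 h, 37 degrees C; CellTiter-Glo, luminescence. Data normalized, curve-fit.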
MCF10A rereplic: inducers of DNA re-replication in MCF 10A breast cells. MCF 10A DNA re-replication, Hoechst nuclear intensity, 48 h. AID 624296. hit rate 2.9% among 350,000. Potency, µM (doses to about 46.1 µM), usual class: activators; note: nearly all actives have a fitted effect of over 50% in size
PINK1 modulator: modulators of PINK1 expression; PINK1 immunofluorescence, high-content cytometry, 24 h; AID 624263; Potency, µM (series often up to 76.6 µM), most hits filed as activators; hit rate 0.2% among 410,000; active = well fitted activation curve with a large enough effect; inconclusive = small, poorly fitted or top-dose-only effect; cell line not stated here; note: nearly all actives have a fitted effect of over 65% in size
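PINK1 protein, normally rapidly degraded, was detected by immunofluorescence after 24 hour compound treatment of a stable cell line. Titration data (5 concentrations) came from laser-scanning cytometry, with CCCP-treated wells as controls.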
KB-3-1 cytotox: KB-3-1 parental cell cytotoxicity; KB-3-1 viability, CellTiter-Glo ATP luminescence, 72 h; Potency, µM (titrated, usually from 46.1 µM), hits mostly cytotoxic; hit rate 1.4% among 400,000; AID 1347075; note: nearly all actives have a fitted effect of over 60% in size
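72 h, 37 °C compound treatment of KB-3-1 parental cells; CellTiter-Glo added, 10 min, luminescence read. Data corrected against DMSO-only plates and normalized before curve fitting.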
SW480 rerep: DNA re-replication induction in SW480 cells; SW480 DNA re-replication, Hoechst DNA content imaging, 48 h; Potency, µM (highest dose often 46.1 µM), hits mostly activators; hit rate 1.8% among 340,000; note: nearly all actives have a fitted effect of over 55% in size
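Treated cells incubate 48 hr (37 C, 5% CO2), are stained 40 min with Hoechst, and nuclear fluorescence is enumerated; a rise in nuclei with high DNA signal marks re-replication.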
Large screens that a line does not name were inactive; ! = a repeat was not active. Shown are actives, neighbours in structure and some others; about 6.7% of the full set was active somewhere. Unless noted, calls come from the whole dose curve; as a rule, active = well fitted curve in the direction sought with a large enough effect; inconclusive = small, poorly fitted or top-dose-only effect, or another doubt; inactive = no such curve, though single readings can be large; an effect the other way counts as inactive or inconclusive.

COc1ccc(S(=O)(=O)N2CCN(C(=O)CCc3c[nH]c4ccccc34)CC2)cc1	none
Cc1cc2occ(CC(=O)NCc3cccs3)c2cc1C(C)C	KB-V1 cytotox 20.6µM
COc1ccccc1OCC(O)Cn1c(=N)n(Cc2ccccc2)c2ccccc21 (configuration not stated)	KB-V1 cytotox inconclusive, MCF10A rereplic inconclusive, KB-3-1 cytotox 16µM, SW480 rerep inconclusive
O=[N+]([O-])c1ccc2nc(NS(=O)(=O)c3ccc(F)cc3)sc2c1	KB-V1 cytotox inconclusive, MCF10A rereplic 7.3µM, KB-3-1 cytotox inconclusive, SW480 rerep inconclusive
Cc1ccc(OCC(=O)Nc2ccccc2C(=O)OCc2cc(=O)n3c(C)csc3n2)cc1	none (no result: KB-V1 cytotox, MCF10A rereplic, KB-3-1 cytotox, SW480 rerep)
COc1ccc(C(CNC(=O)Cc2ccc(-c3ccccc3)cc2)N(C)C)cc1 (configuration not stated)	MCF10A rereplic inconclusive, SW480 rerep 18µM
C#CCOCCOCCOCCNc1nc(N2CCN(C(=O)CCCCCCCCCCNC(=O)Cn3cc(C[C@@H](C)O)nn3)CC2)nc(N2CCN(C(=O)CCCCCCCCCCNC(=O)[C@H](CO)n3cc(CCCSC)nn3)CC2)n1	KB-V1 cytotox inconclusive, MCF10A rereplic 6.5µM
CCC(=O)Nc1nnc(SCC(=O)Nc2ccc3c(c2)OCCO3)s1	MCF10A rereplic inconclusive, KB-3-1 cytotox inconclusive
Cc1ccc(NS(=O)(=O)c2ccc3c(c2)NC(=O)CCS3)c(Br)c1	KB-V1 cytotox 23µM!, KB-3-1 cytotox inconclusive
O=C(C(c1ccccc1)C(O)c1ccccc1)N1CCOCC1 (configuration not stated)	none
COc1ccc(NC(=O)COc2cccc3c2CCN(C)C3=O)c(OC)c1	none
CCN(CC)CCn1c2ccccc2c2nc3ccc([N+](=O)[O-])cc3cc21	MCF10A rereplic inconclusive, SW480 rerep 20.6µM
Cc1ccc(C)c(NC(=O)CSc2nccn2-c2cccc(C)c2C)c1	none (no result: MCF10A rereplic, SW480 rerep)
O=C1CC(Sc2nnnn2-c2ccccc2)C(=O)N1c1cccc(Cl)c1 (configuration not stated)	MCF10A rereplic inconclusive, KB-3-1 cytotox inconclusive, SW480 rerep inconclusive
CCn1ncc(Br)c1C(=O)Nc1ccccc1C(=O)OC	KB-V1 cytotox inconclusive, KB-3-1 cytotox 21µM
Cc1cccc(/C=C/c2onc(C)c2[N+](=O)[O-])n1	KB-V1 cytotox inconclusive, MCF10A rereplic 7.3µM, KB-3-1 cytotox 10µM, SW480 rerep inconclusive
O=C(CN(Cc1cccs1)C(=O)CN1C(=O)COc2ccccc21)NCc1ccco1	KB-V1 cytotox 13µM
CCCNC(=O)c1cc(C2CCCCN2C(=O)c2ccc(C(C)C)cc2)on1 (configuration not stated)	none (no result: MCF10A rereplic, SW480 rerep)
CCOC(=O)N1CCN(S(=O)(=O)c2ccc(F)c(C(=O)Nc3ccc(C(C)C)cc3)c2)CC1	KB-V1 cytotox 6.5µM
N#C/C(=C/c1ccc(Sc2nc3ccccc3[nH]2)o1)c1ccccc1F	KB-V1 cytotox 3.7µM, PINK1 modulator inconclusive, SW480 rerep inconclusive
CCOc1cc(/C=C2\CN(C)C/C(=C\c3ccc(O)c(OCC)c3)C2=O)ccc1O	KB-V1 cytotox 20.6µM, MCF10A rereplic 0.731µM, KB-3-1 cytotox 7.31µM, SW480 rerep 1.64µM
COCCNc1nnc(SCC(=O)NC2CCCCC2)s1	none
COc1ccc(C)cc1-n1nnnc1SCC(=O)c1ccc2c(c1)OCCO2	KB-V1 cytotox inconclusive
O=C(COC(=O)CCCNC(=O)c1ccc(Cl)cc1)NCc1ccccc1Cl	none
Cn1c(=O)c2c(nc(-c3ccccc3)n2C)n(Cc2ccccc2)c1=O	KB-V1 cytotox 15µM
CCOc1cc(/C=C2\SC(=S)N(N3CCOCC3)C2=O)ccc1O	SW480 rerep inconclusive
COc1ccc(CCn2c(=N)c(C(=O)NCc3ccco3)cc3c(=O)n4ccccc4nc32)cc1	KB-V1 cytotox 23µM, MCF10A rereplic 9.2µM
COc1cc(=O)n2c(c1C(=O)N(C)Cc1nonc1C)CCN(Cc1cccc3ccccc13)CC2	none (no result: KB-V1 cytotox, MCF10A rereplic, KB-3-1 cytotox, SW480 rerep)
NC(CCc1ccccc1)c1csc(Nc2ccc(C(=O)c3ccccc3)cc2)n1 (configuration not stated)	KB-3-1 cytotox inconclusive (no result: MCF10A rereplic, SW480 rerep)
O=C1C=C(Nc2cccc3cccnc23)c2ccccc2C1=O	KB-V1 cytotox 5.8µM, MCF10A rereplic 3.66µM, KB-3-1 cytotox 5.8µM, SW480 rerep 7.31µM
N#C/C(=C\c1ccc(Sc2ccccc2)o1)c1nc2ccccc2[nH]1	PINK1 modulator inconclusive
N#C/C(=C/c1ccc(Sc2nc3ccccc3[nH]2)o1)c1cccc(Br)c1	KB-V1 cytotox 18µM, MCF10A rereplic inconclusive, PINK1 modulator 18µM, KB-3-1 cytotox inconclusive
OC(COC(c1ccc(Cl)cc1)c1ccc(Cl)cc1)CN1CCc2ccccc2C1 (configuration not stated)	MCF10A rereplic 18.4µM, SW480 rerep inconclusive
COc1cccc(CNC(=O)CCn2c(=O)c3cccn3c3cccnc32)c1	KB-V1 cytotox 18µM!, SW480 rerep inconclusive
COc1ccc(/C=C/C(=O)Nc2cc(C(F)(F)F)ccc2Cl)cc1OC	KB-V1 cytotox 21µM

Screening results from PubChem.
